Data taken from PubChem BioAssay (NCATS).
Inconclusive results are not listed. Where a call stands in place of a potency, no number is given. Unmarked numbers belong to inactive results. Active and inactive are the calls of the source. Calls follow the shape of the dose curve; as a rule, active = well fitted curve in the direction sought with a large enough effect; inconclusive = small, poorly fitted or top-dose-only effect, or another doubt; inactive = no such curve, though single readings can be large; an effect the other way counts as inactive or inconclusive.

Legend:
[1] = P-glycoprotein substrates identified in KB-3-1 adenocarcinoma cell line, qHTS therapeutic library screen (AID 1346986); conditions: KB-3-1 parental cells viability, CellTiter-Glo, 72 h; series mostly up to 44.5 µM; also: nearly all actives have a fitted effect of over 60% in size
Outline: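 Viability by CellTiter-Glo after 72 h compound exposure at 37 degree C, 5% CO2. Cytotoxic call: curve class -1.1 to -2.4, maximum response >50%, AC50 < 10 uM, compared across KB-3-1 and P-gp-overexpressing KB-8-5-11.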

[2] = P-glycoprotein substrates identified in KB-8-5-11 adenocarcinoma cell line, qHTS therapeutic library screen (AID 1346987); conditions: KB-8-5-11 (P-gp overexpressing) viability, CellTiter-Glo, 72 h; series mostly up to 44.5 µM; also: nearly all actives have a fitted effect of over 65% in size
Outline: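 Human cervical adenocarcinoma KB-8-5-11 cells, selected in colchicine to over-express P-gp and assayed without it, were exposed for 72 h to titrated compounds. An ATP-based luminescent viability signal gave AC50.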

C/C=C(\C)C(=O)OCC1OC(OC2OC(CO)C(O)C(O)C2O)C(O)C(O)C1O (centres undefined)
Potency [1]: inactive | Potency [2]: inactive

CC(=O)OC[C@@]12C(=O)C[C@@H](C)[C@]3(C[C@@H](c4ccoc4)OC3=O)[C@H]1CC[C@H](OC(C)=O)[C@]21CO1
Potency [1]: inactive | Potency [2]: inactive

C[C@@]12CC3(S(=O)(=O)O)OC(O1)[C@]1(COC(=O)c4ccccc4)[C@H]3C[C@]21O[C@@H]1O[C@H](CO)[C@@H](O)[C@H](O)[C@H]1O
Potency [1]: inactive | Potency [2]: inactive

COC(=O)C1=CO[C@@H](O[C@@H]2O[C@H](CO)[C@@H](O)[C@H](O)[C@H]2O)/C(=C\CO)[C@@H]1CC(=O)OCCc1ccc(O)cc1
Potency [1]: inactive | Potency [2]: inactive

COC(=O)C1=CO[C@@H](O[C@@H]2O[C@H](CO)[C@@H](O)[C@H](O)[C@H]2O)[C@@H]2[C@@H](C)[C@@H](OC(=O)/C=C/c3ccccc3)[C@@H](O)[C@H]12
Potency [1]: inactive | Potency [2]: inactive

C/C=C/C=C/[C@@H]1O[C@](O)([C@H](CC)C(=O)NC/C=C/C=C(\C)[C@@H](OC)[C@@H](C)[C@@H]2O[C@H](/C=C/C=C/C=C(\C)C(=O)c3c(O)ccn(C)c3=O)[C@H](O)[C@@H]2O)[C@H](O)[C@H](O)C1(C)C
outcome [1]: inactive [at 9.29 µM] | outcome [2]: inactive [at 9.29 µM]

COCc1c(O)c(C(=O)O)c(C)c2c1OC(=O)c1c(C)cc(O)c(CO)c1O2
Potency [1]: inactive | Potency [2]: inactive

CC(=O)N[C@H](Cc1c[nH]c2ccccc12)C(=O)OCc1cc(C(F)(F)F)cc(C(F)(F)F)c1
Potency [1]: inactive | Potency [2]: inactive

O=C(O[C@@H]1O[C@H](CO)[C@@H](O)[C@H](O)[C@H]1O)c1ccccc1
Potency [1]: inactive | Potency [2]: inactive

CC(=O)O[C@@H]1[C@H](O[C@@H]2O[C@H](CO)[C@@H](O)[C@H](O)[C@H]2O)[C@@H](O[C@@H]2O[C@@H](C)[C@H](O)[C@@H](O[C@@H]3O[C@H](CO)[C@@H](O)[C@H](O)[C@H]3O)[C@H]2O)[C@H](OC(=O)[C@]23CCC(C)(C)C[C@H]2C2=CCC4[C@@]5(C)C[C@H](O)[C@H](O[C@@H]6O[C@H](C(=O)O)[C@@H](O)[C@H](O)[C@H]6O)[C@@](C)(C(=O)O)C5CC[C@@]4(C)[C@]2(C)CC3)O[C@@H]1C (some centres undefined)
outcome [1]: inactive [at 9.29 µM] | activity change, negative = cytotoxicity [2]: 8.71% [at 9.29 µM]

COc1cc(O[C@@H]2O[C@H](CO[C@H]3OC[C@](O)(CO)[C@H]3O)[C@@H](O)[C@H](O)[C@H]2O)cc(OC)c1O
Potency [1]: inactive | Potency [2]: inactive

CCC(C)(C)C1CCc2c(sc(NC(=O)c3ccc(Br)cc3)c2C#N)C1 (centres undefined)
Potency [1]: inactive | Potency [2]: inactive
